Test results reported in PubChem BioAssay (NCI).
This is part of a sample that, as a whole, favours compounds with a hit. Of some 79,000 tested, about 15% had one in any assay. Values without a mark were called inactive. The source made the active and inactive calls. Cut-off read from the data, not from the text of the source: active = growth inhibition above about 70%; inactive = the rest.

Tests used:
[1] = NCI Yeast Anticancer Drug Screen. Data for the rad50 strain (AID 155);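 note: 0% = growth of vehicle-only cultures of the same strain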; details: S. cerevisiae rad50 strain growth inhibition, stronger effect = higher value
Summary of the method: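 Growth of the mutant yeast was measured after compound exposure and referenced to vehicle-treated cultures.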

[2] = NCI Yeast Anticancer Drug Screen. Data for the mec2-1 strain (AID 157); details: S. cerevisiae mec2-1 strain, stronger effect = higher value
Summary of the method: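 Compounds were applied to mec2-1 yeast cells. Their growth was then compared with that of vehicle-treated cultures to give growth inhibition.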

[3] = NCI Yeast Anticancer Drug Screen. Data for the sgs1 mgt1 strain (AID 161);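 note: 0% = growth of cultures given vehicle only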; details: S. cerevisiae sgs1 mgt1 strain, stronger effect = higher value
Summary of the method: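 Yeast cells carrying a defined DNA-repair defect were exposed to test compounds. Growth inhibition was measured relative to vehicle-treated controls.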

[4] = NCI Yeast Anticancer Drug Screen. Data for the cln2 rad14 strain (AID 165);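 note: 0% = growth equal to vehicle treated cultures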; details: S. cerevisiae cln2 rad14 strain, stronger effect = higher value
Summary of the method: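 Strain: cln2 rad14 yeast, altered in cell cycle control and DNA damage repair. Read-out: growth inhibition vs vehicle.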

[5] = NCI Yeast Anticancer Drug Screen. Data for the bub3 strain (AID 167); details: S. cerevisiae bub3 mutant strain, stronger effect = higher value
Summary of the method: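 Whole-cell yeast assay. The mutant strain was incubated with compounds, and growth inhibition was determined by comparison with vehicle-treated cells.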

[6] = NCI Yeast Anticancer Drug Screen. Data for the mlh1 rad18 strain (AID 175); details: S. cerevisiae mlh1 rad18 strain growth inhibition, stronger effect = higher value
Summary of the method: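 A repair-deficient yeast strain is exposed to test compound, and growth is scored relative to vehicle-treated controls.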

[7] = at 5.0 µM (retest, dose inferred, filed as 0.5)
[8] = at 50.0 µM (retest, dose inferred, filed as 5.0)

SMILES	growth inhibition [1, 7]	growth inhibition [1, 8]	growth inhibition ([1]; at 50.0 µM)	growth inhibition [2, 7] [%]	growth inhibition [2, 8]	growth inhibition ([2]; at 50.0 µM)	growth inhibition [3, 7]	growth inhibition [3, 8]	growth inhibition ([3]; at 50.0 µM)	growth inhibition [4, 7] [%]	growth inhibition [4, 8]	growth inhibition ([4]; at 50.0 µM)	growth inhibition [5, 7] [%]	growth inhibition [5, 8]	growth inhibition ([5]; at 50.0 µM)	growth inhibition [6, 7] [%]	growth inhibition [6, 8]	growth inhibition ([6]; at 50.0 µM)
CC1(C)CCC(C)(C)c2cc(C(=O)Nc3ccc(C(=O)O)cc3)ccc21	21%	99% (active)	-12.2%	22	96% (active)	-18.1%	20%	99% (active)	0.8%	36	97% (active)	-8.75%	13	98% (active)	4%	34	97% (active)	5.75%
COC(=O)c1c(C)cccc1C(=O)c1c(C)cc(C)cc1C	-6%	63%	73.1% (active)	21	68%	82.2% (active)	-1%	82% (active)	91.8% (active)	-26	45%	15.2%	2	56%	88.2% (active)	4	85% (active)	91.8% (active)
O=C(c1ccccc1)N1CCCCC1	-1%	33%	81.5% (active)	0	5%	-1.55%	-2%	3%	23.9%	2	3%	48%	-2	3%	15.5%	0	6%	47%
CC1C(=O)C(C)C(c2ccccc2)N(C)C1c1ccccc1 (stereo not given)	81% (active)	98% (active)	99% (active)	42	99% (active)	99.1% (active)	81% (active)	98% (active)	99.3% (active)	31	98% (active)	99% (active)	42	95% (active)	99.4% (active)	63	98% (active)	99.1% (active)
COc1ccc(C2C3=C(CCCC3=O)Oc3cc4c(cc32)OCO4)c(OC)c1 (stereo not given)	17%	92% (active)	3.95%	-3	90% (active)	18.8%	6%	92% (active)	-11.7%	6	88% (active)	-6.1%	8	94% (active)	1.05%	4	92% (active)	8.95%
Cc1cc(C)c(O)c(C(C)(C)C)c1	-1%	3%	92.3% (active)	1	1%	59.7%	1%	0%	74.7% (active)	2	8%	64.6%	3	-10%	66.8%	2	4%	89.7% (active)
COc1ccc(C(O)(c2ccccc2)c2ccccc2)cc1	-5%	98% (active)	99.1% (active)	-4	99% (active)	99% (active)	-3%	99% (active)	99.2% (active)	-5	92% (active)	93.9% (active)	3	87% (active)	99.5% (active)	-6	98% (active)	98.7% (active)
O=[N+]([O-])c1ccc2c(c1)/C(=N/O)c1ccccc1-2	21%	49%	88.3% (active)	0	7%	28.4%	4%	20%	70%	-10	4%	46.2%	8	29%	18.8%	19	38%	81% (active)
O=C1OC(=O)C2C(c3ccccc3)=C(c3ccccc3)C(c3ccccc3)=C(c3ccccc3)C12 (stereo not given)	37%	77% (active)	61%	35	72% (active)	50%	33%	62%	54.4%	32	67%	76.2% (active)	29	63%	56%	47	81% (active)	62%
Nc1ccc(C(=O)NN2C(=O)C(Cl)C2c2cc(Br)cc(Br)c2O)cc1 (stereo not given)	-3%	64%	96.2% (active)	-12	80% (active)	94.2% (active)	-3%	91% (active)	93.7% (active)	-20	76% (active)	89% (active)	10	54%	98.2% (active)	5	85% (active)	94.7% (active)
